Measured values reported in PubChem BioAssay AID504861 (Broad Institute, 2011).
The whole screen tested about 1,200 compounds, of which about 290 (24%) were called active. About 3% were inconclusive and are not listed.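 How the source made its calls: active means compounds lowering cell viability signal with fitted half-maximal concentration at most ten times their highest tested concentration; inconclusive means flat fit with 30 to 70% signal loss, or poor fit; inactive means the rest.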 The list is a sample of the results. Results with a measured potency or affinity are listed apart.

Assay: HEK293T cell viability reduction, dose response, cytotoxicity control for LMP1 NF-kB inhibitor project, CellTiter-Glo luminescence, cherry-picks (AID 504861)
Settings: CellTiter-Glo ATP luminescence, 48 h; series mostly up to 26 µM; activity change, negative = cytotoxicity: at the top concentration

| SMILES | activity change, negative = cytotoxicity |
| --- | --- |
| NC(=O)C1(Nc2ccc([N+](=O)[O-])cc2)CCCC1 | -8.21% (inactive) |
| Cc1ccccc1Cn1c(O)c(N=NC(=S)Nc2ccccc2F)c2ccccc21 | 8.25% (inactive) |
| CCOc1ccc(NC(=O)Cn2cc(C(=O)CC)c3ccccc32)cc1 | 9.94% (inactive) |
| O=C(O)c1ccc(N/N=C/c2ccc3ncccc3c2)cc1 | 18.4% (inactive) |
| COc1cccc(C(=O)Nc2nc3ccccc3[nH]2)c1 | -10.2% (inactive) |
| O=C(CSc1nc2ccccc2c(=O)n1CCCN1CCOCC1)Nc1ccc(Br)cc1 | 5.39% (inactive) |
| CC(C)(C)c1ccc(C(=O)Nc2nnc(SCC(=O)NCC3CCCO3)s2)cc1 (stereo unspecified) | 6.78% (inactive) |
| CCC(Oc1ccccc1)C(=O)NC1CCSC1=O (stereo unspecified) | 11.1% (inactive) |
| O=C(NC1CCCCC1)N1CCN(c2ccc([N+](=O)[O-])cc2)CC1 | -5.64% (inactive) |
| CCOC(=O)c1sc2nc(C)nc(NCc3ccccc3)c2c1C | -0.055% (inactive) |
| CCN(CC(=O)Nc1ccc(NC(C)=O)cc1)C(=O)c1cccnc1Sc1ccc(C)c(C)c1 | 3.97% (inactive) |
| Cc1ccccc1C(=O)NC(=S)Nc1ccc(N2CCN(C(=O)c3ccccc3)CC2)cc1 | -0.757% (inactive) |
| Cc1ccc(CNC(=O)C(=O)NCC2OCCN2S(=O)(=O)c2ccc(Cl)cc2)cc1 (stereo unspecified) | 12.9% (inactive) |
| CN1CCN(/N=C/c2ccc(N(c3ccccc3)c3ccccc3)cc2)CC1 | -5.7% (inactive) |
| O=[N+]([O-])c1ccc(O)c(/C=N/Nc2ncnc3c2cnn3-c2ccccc2)c1 | 13% (inactive) |
| COc1cccc(/C=N/Nc2ncnc(N)c2[N+](=O)[O-])c1OC | 4.22% (inactive) |
| Cc1cc(C(=O)COc2cccnc2[N+](=O)[O-])c(C)n1-c1ccccc1F | -9.11% (inactive) |
| Cc1ccsc1-c1nc(CSCC(=O)N2CCN(c3ccccc3)CC2)c(C)o1 | -11.5% (inactive) |
| Oc1c(N=NC(=S)Nc2ccccc2F)c2ccccc2n1Cc1ccc(F)cc1 | -7.28% (inactive) |
| COc1ccc(Cn2c(SCc3cc(C)ccc3C)nc3cc(OC)c(OC)cc3c2=N)cc1 | 3.5% (inactive) |
| COc1ccc(-c2cn3nc4c(nc3n2)CCCC4)cc1 | 5.52% (inactive) |
| CCOC(=O)C1=C(C)NC(C)=C(C(=O)OCC)C1C(=O)OCC(=O)N(C)C1CCS(=O)(=O)C1 (stereo unspecified) | 15.2% (inactive) |

| SMILES | activity change, negative = cytotoxicity |
| --- | --- |
| O=C(CCCN1C(=O)/C(=C/c2ccccc2Cl)SC1=S)NNC(=O)c1ccccc1Cl | 4.78% (inactive) |
| Cc1cc(C(=O)CSc2nnc(-c3cccs3)o2)c(C)n1-c1ccccc1 | 1.11% (inactive) |
| O=C(O)CN1C(=O)/C(=C\c2ccccc2OCc2ccc(Cl)cc2Cl)SC1=S | 5.71% (inactive) |
| O=c1c2cnn(-c3ccccc3)c2nc(-c2cccs2)n1-c1ccc(Br)cc1 | 1.27% (inactive) |
| COc1ccc(N2CCN(CCNC(=O)CCCn3c(=O)[nH]c4cc(Cl)ccc4c3=O)CC2)cc1 | 5.79% (inactive) |
| COc1ccc(NC(=O)c2ccc(-c3ccccc3)cc2)cc1S(=O)(=O)N1CCOCC1 | 0.12% (inactive) |
| COc1cc(C(=S)N2CCOCC2)cc(OC)c1OC(=O)c1ccc(F)cc1 | 2.77% (inactive) |
| CC(C)CCNC(=O)C1CCN(S(=O)(=O)c2ccc3c(c2)CC(C)N3C(=O)C2CC2)CC1 (stereo unspecified) | -4.11% (inactive) |
| COc1ccc(OC)c(S(=O)(=O)NC(C)CCc2ccccc2)c1 (stereo unspecified) | -3.46% (inactive) |
| COc1ccc(C(=O)CSc2nnc(Cc3ccccc3)o2)cc1 | -0.444% (inactive) |
| Cc1ccc(-c2nc3cccnc3o2)cc1NC(=O)COc1ccc(C(C)(C)C)cc1 | -1.19% (inactive) |
| CCc1ccc(C(=O)COC(=O)c2cccc(N3C(=O)c4c(C)nc5ccccc5c4C3=O)c2)cc1 | 17.6% (inactive) |
| CCOC(=O)Cc1csc(N/N=C\c2ccc(N(C)C)cc2)n1 | -1.39% (inactive) |
| O=C(OCc1ccccc1F)c1cc2ccccc2cc1O | -1.01% (inactive) |
| Cc1cc(OCC(=O)Nc2cnn(CCCC(=O)O)c2)ccc1Cl | 13.2% (inactive) |
| C=CCn1c(SCc2ccc3nonc3c2)nnc1-c1cccs1 | 1.17% (inactive) |
| CCOC(=O)c1sc(NC(=O)CNCc2ccccn2)c(C(=O)OCC)c1C | -5.06% (inactive) |
| Cc1ccc(-n2ccc(=O)c(C(=O)Nc3ccc(S(=O)(=O)N4CCOCC4)cc3)n2)cc1 | 0.296% (inactive) |
| Cc1ccnc(NC(=O)c2sc3ccccc3c2Cl)c1 | 6.79% (inactive) |
| Oc1c(N=NC(=S)Nc2ccccc2F)c2ccccc2n1Cc1ccccc1 | -0.998% (inactive) |
| Cc1ccc(S(=O)(=O)NC(CC(C)C)C(=O)NCC(c2ccco2)N2CCCCC2)cc1 (stereo unspecified) | -0.283% (inactive) |
| CCCCCn1c(N2CCOCC2)nc2c1c(=O)n(CC(N)=O)c(=O)n2C | 8.7% (inactive) |

| SMILES | activity change, negative = cytotoxicity |
| --- | --- |
| C(=Cc1nc2ccccc2o1)c1ccc2c(c1)OCO2 | 2.36% (inactive) |
| O=C(NCCOc1ccccc1)c1ccc2c(c1)OCO2 | -2.16% (inactive) |
| Cc1cc(C)c(OCCn2ccnc2)c(C)c1 | -0.473% (inactive) |
| COc1ccc2oc(C(=O)NCCc3ccccc3)c(C)c2c1 | -1.74% (inactive) |
| COc1ccc(-c2nnc(NC(=O)c3ccc(S(=O)(=O)N4CCCc5ccccc54)cc3)o2)cc1 | 4.47% (inactive) |
| O=C1N[C@@H](Cc2c[nH]c3ccccc23)COC(=O)[C@H](Cc2ccc(F)cc2)C/C=C\C[C@H]1CC(=O)N(CCO)Cc1ccccc1 | -1.61% (inactive) |
| Cc1sc2ncnc(N3CCC(C(=O)Nc4ccccc4C(C)(C)C)CC3)c2c1C | -1.53% (inactive) |
| Cc1sc2ncn(CC(=O)N3CCC(C(N)=O)CC3)c(=O)c2c1S(=O)(=O)N1CCOCC1 | 10.7% (inactive) |
| O=c1oc2ccccc2c(O)c1/C=N/c1ccccn1 | 10.1% (inactive) |
| CC1(C)Cc2nc3sc4c(SCC(=O)O)ncnc4c3cc2CO1 | 5.57% (inactive) |
| COc1ccc(C(=O)N2CC(=O)Nc3ccccc32)cc1S(=O)(=O)N1CCCC1 | 17.4% (inactive) |
| CCOc1ccc(S(=O)(=O)N2CCC(C(=O)NCCc3ccc(S(N)(=O)=O)cc3)CC2)cc1 | 9.59% (inactive) |
| CCOc1ccc(NC(=S)N=Nc2c(O)[nH]c3ccccc23)cc1 | -3.24% (inactive) |
| CSc1oc(-c2ccc(F)cc2)nc1S(=O)(=O)c1ccc(F)cc1 | 5.8% (inactive) |
| O=C(CN1C(=O)C2C3C=CC(C3)C2C1=O)NCCC1=CCCCC1 (stereo unspecified) | 22% (inactive) |
| O=C(Cc1ccc(Cl)cc1)NCC(=O)N1CCCCC1 | 6.35% (inactive) |
| CCCCN1C2CCCC1CC(NC(=O)C1CCCCC1)C2 (stereo unspecified) | 7.49% (inactive) |
| Cc1ccc(C(=O)Nc2nnc(SCC(=O)N3CCCc4ccccc43)s2)cc1 | 5.64% (inactive) |
| CCc1sc(C(=O)Nc2nc(-c3ccccn3)cs2)cc1C | -6.77% (inactive) |
| Cc1cccc(CNc2ncnc3ccc(-c4ccoc4)cc23)c1 | 4.7% (inactive) |
| COCCn1c(C)cc(C(=O)CSc2nnc3ccccn23)c1C | -3.29% (inactive) |
| Cc1ccc(S(=O)(=O)N2c3ccccc3-c3c(ssc3=S)C2(C)C)cc1 | -4.1% (inactive) |
